Source: PubChem BioAssay (NCATS)
Results filed as inconclusive are left out. A number with no mark means an inactive call. Calls of active or inactive are those of the source. Calls come from the whole dose curve; as a rule, active = well fitted curve in the direction sought with a large enough effect; inconclusive = small, poorly fitted or top-dose-only effect, or another doubt; inactive = no such curve, though single readings can be large; an effect the other way counts as inactive or inconclusive.

Assays:
[1] = Quantitative High-Throughput drug screen in 47 multiple myeloma cell lines against the NCATS MIPE library collection: KMS12BM_JCRB cell viability assay (AID 1918971); note: nearly all actives have a fitted effect of over 35% in size
Procedure, shortened: (§1)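 Approved and investigational drugs from MIPE 4.0 were added by pin tool to 500 cells per well. After 48 hours at 37C, ATP-based CellTiter-Glo luminescence indicated remaining viability.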

[2] = Quantitative High-Throughput drug screen in 47 multiple myeloma cell lines against the NCATS MIPE library collection: KMS12PE_JCRB cell viability assay (AID 1918972); note: nearly all actives have a fitted effect of over 30% in size
Procedure, shortened: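 CellTiter-Glo luminescence (ATP) after 48 h compound exposure, 37C/5% CO2; 500 cells/well; MIPE 4.0 approved/investigational drugs pinned in; DMSO = 100%, media only = 0% viability.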

[3] = Quantitative High-Throughput drug screen in 47 multiple myeloma cell lines against the NCATS MIPE library collection: KMS20_JCRB cell viability assay (AID 1918973); note: nearly all actives have a fitted effect of over 45% in size
Procedure, shortened: (§2)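 CellTiter-Glo ATP luminescence gave viability after 48 h compound treatment at 37C of 500 multiple myeloma cells per well. Normalisation used DMSO-only wells as 100% and media-only wells as 0% viability; primary qHTS of approved and investigational drugs.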

[4] = Quantitative High-Throughput drug screen in 47 multiple myeloma cell lines against the NCATS MIPE library collection: KMS21BM_JCRB cell viability assay (AID 1918974); conditions: ATP luminescence, 48 h; viability: at 45.8 µM (top of the series)
Procedure, shortened: as §2

[5] = Quantitative High-Throughput drug screen in 47 multiple myeloma cell lines against the NCATS MIPE library collection: MOLP8_DSMZ cell viability assay (AID 1918977); note: nearly all actives have a fitted effect of over 45% in size
Procedure, shortened: (§3)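 500 cells/well; MIPE 4.0 drugs pin-transferred; 48 h, 37C, 5% CO2. CellTiter-Glo, 5 min RT, luminescence. Controls: DMSO 100%, media 0%.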

[6] = Quantitative High-Throughput drug screen in 47 multiple myeloma cell lines against the NCATS MIPE library collection: NCIH929_DSMZ cell viability assay (AID 1918978); note: nearly all actives have a fitted effect of over 35% in size
Procedure, shortened: as §3

[7] = Quantitative High-Throughput drug screen in 47 multiple myeloma cell lines against the NCATS MIPE library collection: MM1S_ATCC cell viability assay (AID 1918980); note: nearly all actives have a fitted effect of over 45% in size
Procedure, shortened: as §3

[8] = Quantitative High-Throughput drug screen in 47 multiple myeloma cell lines against the NCATS MIPE library collection: MM1R_ATCC cell viability assay (AID 1918981); note: nearly all actives have a fitted effect of over 35% in size
Procedure, shortened: as §3

[9] = Quantitative High-Throughput drug screen in 47 multiple myeloma cell lines against the NCATS MIPE library collection: LP1_DSMZ cell viability assay (AID 1918982); note: nearly all actives have a fitted effect of over 35% in size
Procedure, shortened: as §3

[10] = Quantitative High-Throughput drug screen in 47 multiple myeloma cell lines against the NCATS MIPE library collection: KMS28PE_JCRB cell viability assay (AID 1918983); note: nearly all actives have a fitted effect of over 35% in size
Procedure, shortened: as §3

[11] = Quantitative High-Throughput drug screen in 47 multiple myeloma cell lines against the NCATS MIPE library collection: OCIMY7_PLB cell viability assay (AID 1918987); conditions: OCI-MY7 myeloma viability, CellTiter-Glo ATP, 48 h; viability (% of DMSO): at 45.8 µM (top of the series); note: nearly all actives have a fitted effect of over 65% in size
Procedure, shortened: as §3

[12] = Quantitative High-Throughput drug screen in 47 multiple myeloma cell lines against the NCATS MIPE library collection: OPM1_PLB cell viability assay (AID 1918989); note: nearly all actives have a fitted effect of over 40% in size
Procedure, shortened: as §3

[13] = Quantitative High-Throughput drug screen in 47 multiple myeloma cell lines against the NCATS MIPE library collection: KMS26_JCRB cell viability assay (AID 1918975); note: nearly all actives have a fitted effect of over 45% in size
Procedure, shortened: as §1

[14] = Quantitative High-Throughput drug screen in 47 multiple myeloma cell lines against the NCATS MIPE library collection: MMM1_PLB cell viability assay (AID 1918976); note: nearly all actives have a fitted effect of over 35% in size
Procedure, shortened: as §3

[15] = Quantitative High-Throughput drug screen in 47 multiple myeloma cell lines against the NCATS MIPE library collection: OCIMY1_PLB cell viability assay (AID 1918979); note: nearly all actives have a fitted effect of over 35% in size
Procedure, shortened: as §3

[16] = Quantitative High-Throughput drug screen in 47 multiple myeloma cell lines against the NCATS MIPE library collection: OCIMY5_PLB cell viability assay (AID 1918988); note: nearly all actives have a fitted effect of over 65% in size
Procedure, shortened: as §3

[17] = Quantitative High-Throughput drug screen in 47 multiple myeloma cell lines against the NCATS MIPE library collection: SKMM1_PLB cell viability assay (AID 1919863); conditions: SKMM1 myeloma viability, CellTiter-Glo ATP, 48 h; viability: hits give low values; note: nearly all actives have a fitted effect of over 35% in size
Procedure, shortened: as §3

[18] = Quantitative High-Throughput drug screen in 47 multiple myeloma cell lines against the NCATS MIPE library collection: U266_ATCC cell viability assay (AID 1919864); note: nearly all actives have a fitted effect of over 35% in size
Procedure, shortened: as §3

[19] = Quantitative High-Throughput drug screen in 47 multiple myeloma cell lines against the NCATS MIPE library collection: KMS34_JCRB cell viability assay (AID 1918985); note: nearly all actives have a fitted effect of over 40% in size
Procedure, shortened: as §3

[20] = Quantitative High-Throughput drug screen in 47 multiple myeloma cell lines against the NCATS MIPE library collection: L363_DSMZ cell viability assay (AID 1918984); conditions: L363 myeloma viability, CellTiter-Glo ATP luminescence, 48 h; viability (% of control): at 45.8 µM (top of the series); note: nearly all actives have a fitted effect of over 40% in size
Procedure, shortened: as §3
Potency is the fitted concentration of half-maximal effect.

SMILES	Potency [1]	Potency [2]	Potency [3]	Potency [4]	Potency [5]	Potency [6]	Potency [7]	Potency [8]	Potency [9]	Potency [10]	Potency [11]	Potency [12]	Potency [13]	Potency [14]	Potency [15]	Potency [16]	Potency [17]	Potency [18]	Potency [19]	Potency [20]
CC[C@H](NC(=O)[C@H](C)NC)C(=O)N1C[C@@H](O)C[C@H]1Cc1c(-c2[nH]c3cc(F)ccc3c2C[C@H]2C[C@H](O)CN2C(=O)[C@H](CC)NC(=O)[C@H](C)NC)[nH]c2cc(F)ccc12	inactive	11.8 µM (active)	4.69 µM (active)	0.526 µM (active)	inactive	20.9 µM (active)	3.32 µM (active)	0.418 µM (active)	20.9 µM (active)	inactive	1.87 µM (active)	13.2 µM (active)	–	–	–	–	–	–	–	–
CCOC(=O)N1CCN([N+]([O-])=NOc2cc(ON=[N+]([O-])N3CCN(C(=O)OCC)CC3)c([N+](=O)[O-])cc2[N+](=O)[O-])CC1	5.26 µM (active)	inactive	2.64 µM (active)	–	2.35 µM (active)	2.64 µM (active)	9.35 µM (active)	2.09 µM (active)	33.2 µM (active)	5.9 µM (active)	2.96 µM (active)	–	2.35 µM (active)	6.62 µM (active)	7.43 µM (active)	2.35 µM (active)	4.69 µM (active)	7.43 µM (active)	–	–
CCCCCOC(=O)Nc1nc(=O)n([C@@H]2O[C@H](C)[C@@H](O)C2O)cc1F (some centres not stated)	inactive	inactive	inactive	–	–	–	–	inactive	inactive	inactive	inactive	inactive	inactive	inactive	inactive	–	–	inactive	inactive	–
OC(c1cc(C(F)(F)F)nc2c(C(F)(F)F)cccc12)C1CCCCN1 (configuration not stated)	26.4 µM (active)	20.9 µM (active)	10.5 µM (active)	–	23.5 µM (active)	20.9 µM (active)	20.9 µM (active)	–	18.7 µM (active)	26.4 µM (active)	10.5 µM (active)	18.7 µM (active)	29.6 µM (active)	23.5 µM (active)	–	14.8 µM (active)	23.5 µM (active)	–	–	–
CCN1CCC(n2cc(CNc3cc(Cl)c4ncc(C#N)c(Nc5ccc(F)c(Cl)c5)c4c3)nn2)CC1	9.35 µM (active)	8.33 µM (active)	16.6 µM (active)	–	–	20.9 µM (active)	16.6 µM (active)	8.33 µM (active)	–	7.43 µM (active)	–	18.7 µM (active)	8.33 µM (active)	14.8 µM (active)	–	4.18 µM (active)	5.9 µM (active)	20.9 µM (active)	–	4.69 µM (active)
CCC(C)SSc1ncc[nH]1 (configuration not stated)	13.2 µM (active)	9.35 µM (active)	5.26 µM (active)	8.33 µM (active)	4.18 µM (active)	3.72 µM (active)	–	5.26 µM (active)	8.33 µM (active)	11.8 µM (active)	3.72 µM (active)	–	3.72 µM (active)	7.43 µM (active)	8.33 µM (active)	5.26 µM (active)	11.8 µM (active)	4.69 µM (active)	4.18 µM (active)	–
CSc1cccc(Nc2ncc3cc(-c4c(Cl)cccc4Cl)c(=O)n(C)c3n2)c1	1.32 µM (active)	0.059 µM (active)	0.0105 µM (active)	0.0209 µM (active)	0.833 µM (active)	13.2 µM (active)	–	2.35 µM (active)	–	2.35 µM (active)	0.0935 µM (active)	–	9.35 µM (active)	–	–	0.296 µM (active)	–	–	1.48 µM (active)	–
CCOC(=O)[C@H](CCc1ccccc1)N[C@@H](C)C(=O)N1CCCC1C(=O)O (some centres not stated)	inactive	inactive	inactive	–	–	inactive	10.5 µM (active)	–	inactive	inactive	inactive	–	inactive	–	inactive	–	–	20.9 µM (active)	–	–
CC[C@H](C)C(=O)O[C@H]1C[C@H](O)C=C2C=C[C@H](C)[C@H](CC[C@@H](O)C[C@@H](O)CC(=O)O)[C@H]21	inactive	inactive	inactive	inactive	–	inactive	inactive	–	inactive	inactive	inactive	inactive	–	–	inactive	inactive	–	inactive	inactive	–
O=C(CC12CC3CC(CC(C3)C1)C2)Nc1cccc2nc(NCCNCCO)ccc12	18.7 µM (active)	9.35 µM (active)	6.62 µM (active)	–	–	2.35 µM (active)	8.33 µM (active)	20.9 µM (active)	–	16.6 µM (active)	0.743 µM (active)	7.43 µM (active)	18.7 µM (active)	–	–	11.8 µM (active)	16.6 µM (active)	23.5 µM (active)	26.4 µM (active)	–
